Among the data in PubChem BioAssay (NCATS) are Potency, max response and activation values, retold here.

Values joined by “and” are separate entries in the source; they are usually repeats but may differ in a detail not shown here. Equal entries are not always repeated. Inconclusive results are not listed. Active and inactive are the calls of the source. Unless noted, calls come from the whole dose curve; as a rule, active = well fitted curve in the direction sought with a large enough effect; inconclusive = small, poorly fitted or top-dose-only effect, or another doubt; inactive = no such curve, though single readings can be large; an effect the other way counts as inactive or inconclusive. Bounds are passed on as bounds.

A short description of assay [1]: Cell Viability - HepG2 (AID 433; calls by dose curve;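 note: potency is the fitted concentration of half-maximal effect; cells exposed to compound for 40 hours; potency for ATP loss meaning cytotoxicity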). Particulars: qHTS. In outline:
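HepG2 hepatocellular carcinoma cells (1500/well) were treated with compounds for 40 h at 37 °C in complete medium; intracellular ATP was read by CellTiter-Glo luminescence. Data were normalized to DMSO and 100 uM tamoxifen, and AC50 came from Hill fits.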
In general terms: Quantitative high-throughput screening tests each substance at several concentrations.

The nature of assay [2]: Cell Viability - Mesenchymal (AID 546).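 Note: cells exposed to compound for 40 hours before reading.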 The settings on record: mesenchymal cells viability, qHTS; activity change, negative = cytotoxicity: at 91.7 µM (top of the series). In outline: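 In this qHTS cytotoxicity format, glomerulus-derived human mesenchymal kidney cells received compound for 40 hr, then luciferase-based ATP quantitation. Concentration-response data were fitted with the Hill equation.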

Assay [3] is described as follows: Cellular Toxicity (caspase-3) Jurkat (AID 655).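 Note: cells exposed to compound for 16 h at 37 °C before reading.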 Particulars: Jurkat caspase-3 activation, luminescence; caspase-3 activation: at 92.2 µM (top of the series), DMSO = 0%, tamoxifen = 100%. In short, it runs like this: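 Jurkat cells (5000/well) in complete medium were treated with compounds for 16 hr at 37 °C, then Caspase-Glo 3/7 luminescence was read after 20 min at room temperature. Data normalized to DMSO (basal) and 100 uM tamoxifen (100%); AC50 from Hill fit.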

Assay [4] is described as follows: Cell Viability - LYMP1-002 - Assay at 16 hr (AID 948).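 Note: 0% = DMSO alone and full effect = 92 µM tetraoctylammonium bromide.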 In outline:
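Human lymphoblastoid cells (LYMP1-002), 2500/well, were preincubated 5 hr at 37 C, then exposed to compounds for 16 hr at 37 C in complete medium. Cellular ATP was read by CellTiter-Glo luminescence after 30 min at room temperature; AC50 from Hill fits.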

The nature of assay [5]: Cell Viability - LYMP2-003 (AID 965).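 For activity change, negative = cytotoxicity: 0% = DMSO only and full effect = 92 µM tetraoctylammonium bromide.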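 Note: cells exposed to compounds for 24 h before reading; nearly all actives have a fitted effect of over 50% in size.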 Note: potency is the fitted concentration of half-maximal effect. In short, it runs like this: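 Human lymphoblastoid cells (2500/well) were pre-incubated 5 hr at 37 C, then exposed to compounds over a concentration range for 24 hr at 37 C. Intracellular ATP was read by CellTiter-Glo luminescence; AC50 came from Hill-equation fits.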
The nature of assay [6]: Cell Viability - LYMP2-011 (AID 969).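 Note: 0% = DMSO only and full inhibition = 92 µM tetraoctylammonium bromide; nearly all actives have a fitted effect of over 60% in size.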 In short, it runs like this:
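In this qHTS cytotoxicity format, compounds are tested across concentrations on human lymphoblastoid cells in complete medium for 24 hours at 37 C. Viability is taken as cellular ATP measured by luciferase luminescence.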

Assay [7] is described as follows: Cell Viability - LYMP2-013 (AID 970).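 Note: 0% = DMSO only and full inhibition = tetraoctylammonium bromide control; nearly all actives have a fitted effect of over 55% in size.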 In outline:
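Cytotoxicity is scored as a concentration-dependent drop in intracellular ATP in human lymphoblastoid cells after 24 hr compound exposure at 37 C. ATP is quantified by luciferase luminescence, and AC50 values come from Hill-equation modeling.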

The nature of assay [8]: Cell Viability - LYMP2-021 (AID 974).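 Note: compound exposure lasts 24 hours at 37 °C; % is set by controls: 0 for no effect and ±100 for the full control effect; nearly all actives have a fitted effect of over 55% in size.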 In short, it runs like this:
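Loss of cellular ATP, measured with a luciferase-based CellTiter-Glo readout, serves as the toxicity signal in human lymphoblastoid cells treated for 24 hours at 37 C. Potency is reported as AC50 from a standard Hill model.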

The nature of assay [9]: Cell Viability - LYMP2-002 (AID 977).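 Note: compound exposure lasted 24 h at 37 °C; plate controls were DMSO only for no effect and 92 µM tetraoctylammonium bromide for full effect.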 In outline: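 In this qHTS viability screen, 2500 human lymphoblastoid cells per well receive compound for 24 hr at 37 C, and luciferase-based ATP luminescence gives the viability signal. Tetraoctylammonium bromide serves as positive control.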
Assay [10] can be described thus: Cell Viability - LYMP2-008 (AID 980). Note: % is set by controls: 0 for no effect and ±100 for the full control effect; nearly all actives have a fitted effect of over 60% in size. In short, it runs like this:
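Cells seeded at 2500/well and rested 5 hr at 37 C; compounds added over a concentration range and incubated 24 hr at 37 C; CellTiter-Glo added, 30 min at room temperature; luminescence read and AC50 fitted with Hill model.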

Assay [11] can be described thus: Cell Viability - LYMP2-012 (AID 982).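 Note: cellular ATP by luciferase luminescence where a drop means cytotoxicity; cells exposed to compound for one day before reading; 0% = DMSO only and full loss = 92 µM tetraoctylammonium bromide; nearly all actives have a fitted effect of over 55% in size.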
Assay [12] can be described thus: Cell Viability - LYMP2-014 (AID 983).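 Note: plate controls were DMSO only for no effect and 92 µM tetraoctylammonium bromide for full effect; nearly all actives have a fitted effect of over 50% in size.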 In outline:
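Cells are plated at 2500/well and left 5 hr at 37 C. Compounds are added across a concentration range and incubated 24 hr at 37 C in complete medium. CellTiter-Glo is added, and luminescence is read after 30 min at room temperature.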

The nature of assay [13]: Cell Viability - LYMP2-016 (AID 984). Note: % is set by controls: 0 for no effect and ±100 for the full control effect; nearly all actives have a fitted effect of over 55% in size. In short, it runs like this:
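Human lymphoblastoid cells (LYMP2-016), 2500/well in complete medium, preincubated 5 hr at 37 C, then compound-treated 24 hr at 37 C. Intracellular ATP read by CellTiter-Glo luminescence after 30 min at room temperature; AC50 from Hill-equation concentration-response fits.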

Assay [14] can be described thus: Cell Viability - LYMP2-020 (AID 986). In short, it runs like this: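 Seed 2500 cells per well and incubate 5 hr at 37 C. Add compounds at a concentration series and incubate 24 hr at 37 C. Add CellTiter-Glo, wait 30 min at RT, read luminescence, and fit a Hill curve for AC50.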
The nature of assay [15]: Cell Viability - LYMP2-024 (AID 988).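 Note: plate controls were DMSO only for no effect and 92 µM tetraoctylammonium bromide for full effect; nearly all actives have a fitted effect of over 60% in size.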 In outline:
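qHTS cytotoxicity, human lymphoblastoid line, complete medium; 24 h cpd treatment, 37 C; CellTiter-Glo ATP luminescence readout; tetraoctylammonium bromide positive control; AC50 via Hill fit.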

Assay [16] can be described thus: Cell Viability - LYMP2-026 (AID 989). Note: % is set by controls: 0 for no effect and ±100 for the full control effect; nearly all actives have a fitted effect of over 50% in size. In short, it runs like this: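 Cells are seeded at 2500 per well and held 5 hr at 37 C. Compounds are added in concentration series for 24 hr, then CellTiter-Glo reagent is applied and luminescence read.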
Assay [17] can be described thus: Cell Viability - LYMP1-002 - Assay at 40 hr (AID 994).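 Note: 0% = DMSO only and full inhibition = 92 µM tetraoctylammonium bromide; nearly all actives have a fitted effect of over 60% in size.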 In short, it runs like this: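 Cells are plated at 2500 per well and rested 5 hr at 37 C. Compounds are added and incubated 40 hr at 37 C. CellTiter-Glo reagent is added for 30 min at room temperature before luminescence is read.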
The nature of assay [18]: qHTS assay for small molecule antagonists of retinoid X receptor alpha signaling (AID 588546; active = well fitted inhibition curve with a large enough effect in the signal ratio, with a control signal flat, not every such curve was filed as active; the % refers to the signal ratio;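 note: cells stimulated with 9-cis-retinoic acid as agonist; % is set by controls: 0 for no effect and ±100 for the full control effect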). The settings on record: HEK293T RXRa-UAS-bla, beta-lactamase ratio, antagonist mode; measured here: W530 green channel, cytotoxicity proxy. In outline:
(§1)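 Beta-lactamase reporter inhibition, read as CCF4 fluorescence ratio (ex 405, em 460/530 nm) after 2 h at RT. HEK293T UAS-bla cells, 2500/well, were stimulated with 9-cis-RA at 500 or 100 nM final alongside test compound for 18 h at 37 C.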

The target in assay [19] is Retinoic acid receptor RXR-alpha (Homo sapiens) (UniProt P19793). Described as above. The settings on record: HEK293T RXRa-UAS-bla, beta-lactamase ratio, antagonist mode. In short, it runs like this:
as §1

A short description of assay [20]: qHTS assay for environmental chemicals that activate the Aryl hydrocarbon Receptor (AhR) signaling pathway (AID 651777). For activation: % of control where 0% means no effect. Note: nearly all actives have a fitted effect of over 15% in size. Note: potency is the fitted concentration of half-maximal effect. Particulars: 1A2-DRE human hepatoma cells, luciferase, 24 h; activation: stronger effect = higher value. In short, it runs like this: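 Induction of CYP1A2 transcription through AhR is detected by luciferase in 1A2-DRE hepatoma cells. Compounds or DMSO act for 24 hr at 37 C before a 30 min One-Glo step at room temperature.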

Retinoic acid receptor RXR-alpha (Homo sapiens), sequence (P19793 whole entry, looked up): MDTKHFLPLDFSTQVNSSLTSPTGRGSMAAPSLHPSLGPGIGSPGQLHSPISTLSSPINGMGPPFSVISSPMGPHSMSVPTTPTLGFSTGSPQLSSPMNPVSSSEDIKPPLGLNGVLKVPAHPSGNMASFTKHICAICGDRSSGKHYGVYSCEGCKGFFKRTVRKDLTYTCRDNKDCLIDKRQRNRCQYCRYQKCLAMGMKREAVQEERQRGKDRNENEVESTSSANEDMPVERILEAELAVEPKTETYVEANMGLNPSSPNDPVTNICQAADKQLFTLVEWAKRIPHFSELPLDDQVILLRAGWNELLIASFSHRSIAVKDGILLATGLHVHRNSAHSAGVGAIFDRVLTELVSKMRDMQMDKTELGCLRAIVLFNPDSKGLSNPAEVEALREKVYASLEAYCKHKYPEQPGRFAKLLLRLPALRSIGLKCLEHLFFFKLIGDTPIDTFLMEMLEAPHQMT

For `C=C(C#N)C(=O)OCC`, in [1], the Potency was > 92 µM (inactive). For the same compound, the Potency result in assay [2], in assay [3], in assay [4], in [5], in assay [6] and in assay [7] was “inactive” in each case. The Potency result in [8], in [9], in [10], in assay [11], in [12] and in [13] was “inactive” in each case. Moreover, the Potency result in [14], in assay [15], in assay [16] and in assay [17] was “inactive” each time. Further, the max response in [18] is -6.72%; in assay [19] it was 9.58% (inactive). For the same compound, the activation in assay [20] is -0.801% (inactive).
As to `CCc1ccc(C(c2ccc(CC)cc2)C(Cl)Cl)cc1`, the Potency in [1] was > 92 µM (inactive). Besides, the Potency entry in assay [2], in assay [3], in assay [4], in assay [5], in [6] and in assay [7] was “inactive” each time. Besides, the Potency entry in assay [8], in [9], in [10], in [11], in assay [12] and in [13] was “inactive” in each case. For the same compound, the Potency result in [14], in assay [15], in assay [16] and in [17] was “inactive” in each case. Further, the max response is -4.78% in [18] and -8.97% (inactive) in assay [19]. Further, the activation in assay [20] was -0.69% (inactive).
In the case of `O=[N+]([O-])c1cc(N(CCO)CCO)ccc1NCCO`, the Potency result in assay [3], in [6], in [9], in assay [10], in assay [11] and in assay [12] was “inactive” throughout. The Potency entry in assay [13], in [14], in assay [15], in assay [16] and in [17] was “inactive” throughout. Moreover, the max response in [18] was 5.15% and -22.9%; in assay [19], 0.262% (inactive) and 0.951% (inactive). Moreover, the activation in assay [20] is -2.68% (inactive) and -1.58% (inactive).
In the case of `Cc1c(C(=O)O)c(O)cc2c1C(=O)c1c(O)c([C@H]3O[C@H](CO)[C@@H](O)[C@H](O)[C@H]3O)c(O)c(O)c1C2=O`, the Potency result in [3], in assay [9] and in assay [14] was “inactive” in each case. Also, the max response was -15.8% in assay [18] and 21% (inactive) in assay [19]. In addition, the activation in assay [20] is -4.11% (inactive).
For `CCCCC(CC)COP(=O)(OCC(CC)CCCC)OCC(CC)CCCC` (stereo not drawn), the Potency in assay [1] was > 92 µM (inactive). The Potency entry in [2], in assay [3], in assay [4], in [5], in assay [6] and in assay [7] was “inactive” in each case. Besides, the Potency result in [8], in assay [9], in [10], in assay [11], in [12] and in assay [13] was “inactive” throughout. In addition, the Potency result in assay [14], in [15], in [16] and in [17] was “inactive” in each case. Moreover, the results for the max response in [18] and in assay [19] were -7.24% and -4.08% (inactive), respectively. Also, in assay [20], the activation was -1.66% (inactive).
Turning to `Nc1ccc2c(c1)C(=O)c1ccccc1C2=O`, the Potency result in [3], in [4], in [5], in assay [7], in assay [10] and in assay [11] was “inactive” throughout. In addition, the Potency result in [12], in assay [13], in [14], in [15] and in assay [17] was “inactive” throughout. Moreover, the max response is -11.8% and -6.92% in assay [18]; 7.8% (inactive) and -4.23% (inactive) in assay [19]. The Potency in assay [20] was 14.1 µM (active) and 44.7 µM (active).
In the case of `CC(/C=C/C=C(C)/C=C/C(=O)O)=C\C=C\C=C(C)\C=C\C=C(C)\C=C\C(=O)O`, the results for the Potency in [1] and in [5] were > 92 µM (inactive) and 50.1 µM (active), respectively. Besides, the Potency result in assay [2], in [3], in assay [4], in assay [6], in [7] and in [8] was “inactive” each time. The Potency entry in [9], in assay [10], in [12], in [13], in assay [14] and in assay [15] was “inactive” in each case. Besides, the Potency entry in assay [16] and in assay [17] was “inactive” each time. In addition, the max response was -20% in [18] and 16.8% (inactive) in [19]. Moreover, in [20], the activation is 9.06% (inactive).
